Experimental data as given in PubChem BioAssay AID1159580 (chemical genetic matrix, 2015).
The campaign covered roughly 5,500 compounds. About 2,000 (36%) were called active. About 18% were inconclusive and are not listed. Cut-off read from the data, not from the text of the source: active = normalized growth mostly below about 0.91 (no sharp cut-off); inconclusive = no clear call, values can overlap the other calls; inactive = mostly above about 0.92. The list shows a part of the results.

Experiment: chemical genetic growth profiling, strain panel (AID 1159580);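 note: tested at 20 µM; growth read once vehicle control cultures reached saturation at 30 °C; 1 = growth at the plate median or of vehicle wells; lower values mean less growth of the strain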
Conditions: growth OD

Measured: normalized growth

CNC(C)(C)Cc1ccccc1
inactive: S. cerevisiae deletion strains, locus YJR043C, strain POL32, active compounds read low 0.977 | S. cerevisiae deletion strains, locus YJR066W, strain TOR1, active compounds read low 1.01 | S. cerevisiae deletion strains, locus YKL009W, strain mrt4, active compounds read low 0.988 | S. cerevisiae deletion strains, locus YKL068W, active compounds read low 1 | S. cerevisiae deletion strains, locus YKL085W, strain MDH1 (second series), active compounds read low 1.01 | S. cerevisiae deletion strains, locus YKL085W, strain MDH1, active compounds read low 1.01 | S. cerevisiae deletion strains, locus YKL160W, strain elf1, active compounds read low 1.01 | S. cerevisiae deletion strains, locus YKL190W, strain CNB1, active compounds read low 1.01 | S. cerevisiae deletion strains, locus YKR001C, strain vps1, active compounds read low 0.991 | S. cerevisiae deletion strains, locus YKR026C, strain gcn3, active compounds read low 1.02 | S. cerevisiae deletion strains, locus YKR091W, strain srl3, active compounds read low 1 | S. cerevisiae deletion strains, locus YLL001W, strain dnm1, active compounds read low 1.01 | S. cerevisiae deletion strains, locus YLL026W, active compounds read low 1.02 | S. cerevisiae deletion strains, locus YLL041C, strain sdh2, active compounds read low 1.02 | S. cerevisiae deletion strains, locus YLR027C, strain aat2, active compounds read low 1.02 | S. cerevisiae deletion strains, locus YLR039C, strain RIC1, active compounds read low 1.04 | S. cerevisiae deletion strains, locus YLR058C, strain SHM2, active compounds read low 1.01 | S. cerevisiae deletion strains, locus YLR102C, strain apc9, active compounds read low 1.01 | S. cerevisiae deletion strains, locus YLR113W, strain HOG1, active compounds read low 1.06 | S. cerevisiae deletion strains, locus YLR221C, strain rsa3, active compounds read low 1.02 | S. cerevisiae deletion strains, locus YLR258W, strain gsy2, active compounds read low 1.02 | S. cerevisiae deletion strains, locus YLR262C, strain YPT6 (second series), active compounds read low 1 | S. cerevisiae deletion strains, locus YLR262C, strain YPT6, active compounds read low 1.02 | S. cerevisiae deletion strains, locus YLR268W, strain sec22, active compounds read low 1 | S. cerevisiae deletion strains, locus YLR320W, strain mms22, active compounds read low 1.04 | S. cerevisiae deletion strains, locus YLR330W, strain CHS5, active compounds read low 1.01 | S. cerevisiae deletion strains, locus YLR342W, strain FKS1 (second series), active compounds read low 1.08 | S. cerevisiae deletion strains, locus YLR342W, strain FKS1, active compounds read low 1.02 | S. cerevisiae deletion strains, locus YLR357W, strain rsc2, active compounds read low 0.988 | S. cerevisiae deletion strains, locus YLR370C, strain arc18, active compounds read low 1.01 | S. cerevisiae deletion strains, locus YLR371W, strain rom2, active compounds read low 1.01 | S. cerevisiae deletion strains, locus YLR384C, strain iki3, active compounds read low 1.01 | S. cerevisiae deletion strains, locus YLR418C, strain cdc73, active compounds read low 1.01 | S. cerevisiae deletion strains, locus YML016C, strain PPZ1, active compounds read low 1.01 | S. cerevisiae deletion strains, locus YML032C, strain rad52, active compounds read low 0.985 | S. cerevisiae deletion strains, locus YML120C, strain ndi1, active compounds read low 1.02 | S. cerevisiae deletion strains, locus YML124C, strain tub3, active compounds read low 1.01 | S. cerevisiae deletion strains, locus YMR058W, strain fet3, active compounds read low 1 | S. cerevisiae deletion strains, locus YMR078C, strain ctf18, active compounds read low 0.999 | S. cerevisiae deletion strains, locus YMR125W, strain sto1, active compounds read low 1.02 | S. cerevisiae deletion strains, locus YMR129W, active compounds read low 1.01 | S. cerevisiae deletion strains, locus YMR205C, strain PFK2, active compounds read low 1.03 | S. cerevisiae deletion strains, locus YMR223W, strain ubp8, active compounds read low 1.02 | S. cerevisiae deletion strains, locus YMR231W, strain pep5, active compounds read low 1.02 | S. cerevisiae deletion strains, locus YMR307W, strain GAS1, active compounds read low 1.02 | S. cerevisiae deletion strains, locus YNL067W, strain RPL9B, active compounds read low 0.988 | S. cerevisiae deletion strains, locus YNL071W, strain lat1, active compounds read low 1.01 | S. cerevisiae deletion strains, locus YNL128W, strain TEP1, active compounds read low 1.03 | S. cerevisiae deletion strains, locus YNL183C, strain NPR1, active compounds read low 1 | S. cerevisiae deletion strains, locus YNL209W, strain ssb2, active compounds read low 1.02 | S. cerevisiae deletion strains, locus YNL233W, strain BNI4, active compounds read low 0.995 | S. cerevisiae deletion strains, locus YNL248C, strain rpa49, active compounds read low 1.01 | S. cerevisiae deletion strains, locus YNL250W, strain rad50, active compounds read low 1.02 | S. cerevisiae deletion strains, locus YNL271C, strain bni1, active compounds read low 0.997 | S. cerevisiae deletion strains, locus YNL298W, strain CLA4, active compounds read low 1 | S. cerevisiae deletion strains, locus YNL307C, strain MCK1, active compounds read low 1.01 | S. cerevisiae deletion strains, locus YNL322C, strain KRE1 (second series), active compounds read low 1.02 | S. cerevisiae deletion strains, locus YNL322C, strain KRE1, active compounds read low 1 | S. cerevisiae deletion strains, locus YNR049C, strain mso1, active compounds read low 1.01 | S. cerevisiae deletion strains, locus YNR052C, strain pop2, active compounds read low 1 | S. cerevisiae deletion strains, locus YOL006C, strain TOP1, active compounds read low 0.958 | S. cerevisiae deletion strains, locus YOL012C, strain htz1 1.02 | S. cerevisiae deletion strains, locus YOL147C, strain pex11, active compounds read low 1.01 | S. cerevisiae deletion strains, locus YOR001W, strain rrp6, active compounds read low 1.03 | S. cerevisiae deletion strains, locus YOR061W, strain CKA2, active compounds read low 1.01 | S. cerevisiae deletion strains, locus YOR069W, strain VPS5, active compounds read low 1.01 | S. cerevisiae deletion strains, locus YOR070C, strain gyp1, active compounds read low 1.01 | S. cerevisiae deletion strains, locus YOR080W, strain dia2, active compounds read low 1.02 | S. cerevisiae deletion strains, locus YOR083W, strain WHI5, active compounds read low 1.02 | S. cerevisiae deletion strains, locus YOR106W, strain vam3, active compounds read low 1.03 | S. cerevisiae deletion strains, locus YOR136W, strain idh2, active compounds read low 0.994 | S. cerevisiae deletion strains, locus YOR144C, strain elg1, active compounds read low 0.995 | S. cerevisiae deletion strains, locus YOR184W, strain ser1, active compounds read low 0.998 | S. cerevisiae deletion strains, locus YOR231W, strain MKK1, active compounds read low 1.03 | S. cerevisiae deletion strains, locus YOR265W, strain rbl2, active compounds read low 1.01 | S. cerevisiae deletion strains, locus YOR270C, strain vph1, active compounds read low 1.04 | S. cerevisiae deletion strains, locus YOR290C, strain snf2, active compounds read low 1.01 | S. cerevisiae deletion strains, locus YOR316C, strain cot1, active compounds read low 1.01 | S. cerevisiae deletion strains, locus YPL051W, strain arl3, active compounds read low 1.02 | S. cerevisiae deletion strains, locus YPL078C, strain atp4, active compounds read low 1.01 | S. cerevisiae deletion strains, locus YPL106C, strain sse1, active compounds read low 1.05 | S. cerevisiae deletion strains, locus YPL240C, strain hsp82, active compounds read low 1.01 | S. cerevisiae deletion strains, locus YPL241C, strain CIN2, active compounds read low 1.01 | S. cerevisiae deletion strains, locus YPL256C, strain CLN2, active compounds read low 1.02 | S. cerevisiae deletion strains, locus YPR119W, strain clb2, active compounds read low 1.01 | S. cerevisiae deletion strains, locus YPR141C, strain kar3, active compounds read low 0.998 | S. cerevisiae deletion strains, locus YPR163C, strain tif3, active compounds read low 0.999 | S. cerevisiae deletion strains, locus YPR167C, strain met16, active compounds read low 1 | S. cerevisiae deletion strains, strain wtn01, active compounds read low 0.999 | S. cerevisiae strains, strain wild type, active compounds read low 1.01
